SMILES strings stand for the structures. Inconclusive results are not listed. Unmarked numbers belong to inactive results. Calls of active or inactive are those of the source. Calls follow the shape of the dose curve; as a rule, active = well fitted activation curve with a large enough effect in the signal ratio in the repeat runs (not every such curve was filed as active); inconclusive = weak or mixed curves, or effect the other way; inactive = no such curve, though single readings can be large or run the other way; the % refers to the signal ratio.
% is scaled to controls: 0 for no effect and ±100 for the full control effect; potency is read from the fitted curve at half-maximal effect.

Sequence of Peroxisome proliferator-activated receptor gamma (Homo sapiens) (P37231 whole entry, looked up): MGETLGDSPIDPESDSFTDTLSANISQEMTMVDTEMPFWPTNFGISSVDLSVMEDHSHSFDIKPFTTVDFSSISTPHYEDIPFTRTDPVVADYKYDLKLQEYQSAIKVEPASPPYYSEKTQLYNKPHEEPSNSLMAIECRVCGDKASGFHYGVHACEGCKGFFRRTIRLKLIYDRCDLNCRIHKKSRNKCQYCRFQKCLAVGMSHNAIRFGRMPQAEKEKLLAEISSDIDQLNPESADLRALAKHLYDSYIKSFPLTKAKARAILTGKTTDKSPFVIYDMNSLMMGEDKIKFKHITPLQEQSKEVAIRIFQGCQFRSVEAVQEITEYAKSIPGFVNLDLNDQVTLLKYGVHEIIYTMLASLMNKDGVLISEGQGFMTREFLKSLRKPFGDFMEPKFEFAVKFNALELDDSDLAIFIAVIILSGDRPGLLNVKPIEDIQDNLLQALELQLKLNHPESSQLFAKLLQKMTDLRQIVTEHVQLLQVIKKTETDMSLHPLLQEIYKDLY

This assay addresses Peroxisome proliferator-activated receptor gamma (Homo sapiens) (UniProt P37231). Nature of the assay: qHTS assay to identify small molecule agonists of the peroxisome proliferator-activated receptor gamma (PPARg) signaling pathway (AID 743094). As to conditions: HEK293H PPARg-UAS-bla, beta-lactamase FRET ratio, 17 h; series mostly up to 57 µM; activation: at the top concentration. The text has this: U.S. Tox21 Program National Center for Advancing Translational Sciences [NCATS] NIH Chemical Genomics Center [NCGC] U.S. Environmental Protection Agency [EPA] National Institutes of Environmental Health Sciences [NIEHS] National Toxicology Program [NTP] U.S. Food and Drug Administration [FDA] Tox21 Assay Overview: The peroxisome proliferator-activated receptors (PPARs) are lipid-activated transcription factors of the nuclear receptor superfamily with three distinct subtypes namely PPAR alpha, PPAR delta (also called PPAR beta) and PPAR gamma (PPARg). All these subtypes heterodimerize with Retinoid X receptor (RXR) and these heterodimers regulate transcription of various genes. PPAR-gamma receptor (glitazone receptor) is involved in the regulation of glucose and lipid metabolism. To identify the compounds that activate PPAR-gamma signaling, GeneBLAzer PPAR gamma UAS-bla HEK293H cell line (Invitrogen, Carlsbad, CA, USA) containing a beta-lactamase reporter gene under control of the control of an upstream activator sequence (UAS) stably integrated into HEK293H cells was used to screen Tox21 compound library.
Tox21 Assay Protocol Summary: PPARg-bla cells were dispensed at 3000 cells/6uL/well in 1536-well black wall/clear bottom plates using a Multidrop Combi (Thermo Fisher Scientific, Waltham, MA) dispenser. After the assay plates were incubated at 37C and 5% CO2 for 5 h, 23 nL of compounds dissolved in DMSO, positive controls or DMSO only was transferred to the assay plate by a Pintool station (Kalypsys, San Diego, CA). The assay plates were incubated at 37C for 17 h. After 1 uL of LiveBLAzerTM B/G FRET substrate was added using a Bioraptr Flying Reagent Dispenser (FRD) workstation (Beckman Coulter, Indianapolis, IN, USA), the plates were incubated at room temperature for 1 h, and fluorescence intensity was measured by an Envision plate reader (PerkinElmer, Shelton, CT).
`ClC1=C(Cl)[C@]2(Cl)[C@H]3[C@H]([C@@H]4C=C[C@H]3C4)[C@@]1(Cl)C2(Cl)Cl`: the “activation” value is 0.268%.

For the molecule `Cc1c([N+](=O)[O-])c(C)c([N+](=O)[O-])c(C(C)(C)C)c1[N+](=O)[O-]`, the “activation” value is 4.64%.

Consider `ClCBr`, for which the “activation” value is -1.56% [at 78.9 µM].

With `CCC[CH2][Sn]([CH2]CCC)([CH2]CCC)[CH2]CCC`, the Potency was 54.9 µM (active). `Oc1cccc(Cl)c1Cl`: the “activation” value was -3.26% [at 78.9 µM]. Same read-out and setting: next, `CCN(CC)CCN1C(=O)CN=C(c2ccccc2F)c2cc(Cl)ccc21`: -6.2%; `CCCCCON=O`: -10.9% [at 78.9 µM]; `COC(=O)c1cc(Oc2ccc(Cl)cc2Cl)ccc1[N+](=O)[O-]`: -0.938%. For the molecule `BrCC(Br)(Br)Br`, the “activation” value is 6.69% [at 78.9 µM]. `Cc1cnc2c(C(=O)O)c(Cl)ccc2c1`: the “activation” value was -6.16%.

On to `C=CCOC(=O)c1ccccc1N`, for which the “activation” value is -0.639% [at 78.9 µM].

For `CC(C)Br`, the “activation” value was -2.68%. On the same count and under the same terms, next, `COP(=S)(OC)Oc1nc(Cl)c(Cl)cc1Cl`: -4.29%. As to `CCC[CH2][Sn]([CH2]CCC)([CH2]CCC)[O][Sn]([CH2]CCC)([CH2]CCC)[CH2]CCC`, the Potency was 0.676 µM (active). Take `CC(C)=CC1C(C(=O)OC(C#N)c2cccc(Oc3ccccc3)c2)C1(C)C` (stereo not given): the “activation” value was -3.85%. On the same count and under the same terms, the value for `O=C(Nc1ccc(F)cc1F)c1cccnc1Oc1cccc(C(F)(F)F)c1` was -5.37% [at 78.9 µM]. Still for that read-out and setting: the value for `C=CC(=C)C` was 1.21%; that for `CC(=O)C(Cl)C(=O)N(C)C` (stereo not given) was 0.0782%. Same read-out and setting: the value for `Oc1ccc(Cl)c(Cl)c1` was -11.6%; that for `CN1[C@@H]2CC[C@H]1CC(O)C2` (stereo not given in full) was -0.44% [at 78.9 µM]. Take `C[N+]1(C)[C@@H]2CC[C@H]1CC(OC(=O)C(CO)c1ccccc1)C2` (stereo not given in full): the Potency result was “inactive”. Consider `Oc1ccc([C@H]2CNCc3c2ccc(O)c3O)cc1O`, for which the “activation” value was -3.75%. Still for that read-out and setting: the value for `O=C(N[C@H]1N=C(c2ccccc2F)c2cccc3c2N(CC3)C1=O)c1cc2ccccc2[nH]1` was 3.5%; that for `CCN(CC)C(=O)N[C@@H]1C=C2c3cccc4[nH]cc(c34)C[C@@H]2N(C)C1` was -5.26%. Same read-out and setting: next, `Cc1ccn2nc(S(=O)(=O)Nc3c(F)cccc3F)nc2n1`: -4.61%; `CCCCON=O`: 0.308% [at 78.9 µM]; `CCN(CC)CCc1c[nH]c2ccccc12`: -5.55% [at 78.9 µM].

As to `C=CCBr`, the “activation” value was 1.92% [at 78.9 µM]. Still for that read-out and setting: the value for `Cc1nn(-c2cc(NS(C)(=O)=O)c(Cl)cc2Cl)c(=O)n1C(F)F` was -6.52%; that for `CC1CN1` (stereo not given) was 0.215%.

Consider `CCC(C)Nc1c([N+](=O)[O-])cc(C(C)(C)C)cc1[N+](=O)[O-]` (stereo not given), for which the “activation” value is -5.12%. On to `CC(Cc1ccc(OCC(=O)O)cc1)NCC(O)c1csc(C(F)(F)F)n1` (stereo not given), for which the “activation” value is -3.7%. Still for that read-out and setting: the value for `O=[N+]([O-])c1ccccc1-c1ccccc1` was -0.945%.

On to `CC1CCCC1`, for which the “activation” value is -5.45%.

For the molecule `OCC(Br)CBr` (stereo not given), the “activation” value was -1.07% [at 78.9 µM].

On to `CCCCCCCc1ccc(O)cc1`, for which the “activation” value was -4.55%. Regarding `CC(C)c1c(CN(C)C(C)Cc2ccccc2)n(C)n(-c2ccccc2)c1=O` (stereo not given), the “activation” value was -4.83% [at 26.2 µM].

On to `[O]=[Cr](=[O])([OH])[O][Cr](=[O])(=[O])[OH]`, for which the “activation” value was 0.867%. Same read-out and setting: the value for `ClSC(Cl)(Cl)Cl` was -2.65%; that for `Oc1cc(Cl)cc(Cl)c1` was -8.79% [at 78.9 µM].
